Activity calls are given as the source filed them. Where a call stands in place of a potency, no number is given. Calls come from the whole dose curve; as a rule, active = well fitted activation curve with a large enough effect in the repeat runs; inconclusive = weak or mixed curves; inactive = flat fitted curve, though single readings scatter.
Test: A CellTox Green Cytotoxicity Assay to monitor cytotoxicity in HepG2 cells - 0 hour (AID 1224882); note: nearly all actives have a fitted effect of over 35% in size
Conditions: CellTox Green fluorescence; series mostly up to 76.8 µM
Outline: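 Using 1536-well format, dye-containing HepG2 suspension was seeded, allowed 5 h at 37 C/5% CO2, dosed by pintool with compounds, positive and negative controls, and imaged for fluorescence across 40 h.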
For `Cc1ccc(Cl)c(Nc2ccccc2C(=O)O)c1Cl`, the Potency was “inactive”. In the case of `Cc1cc(=O)c2c(O)c3c(O)cc(=O)c4c3c3c(cc(O)c1c23)C(C)(C)C=4O`, the Potency was 4.65 µM (active). For `NC1[C@H]2CN(c3nc4c(cc3F)c(=O)c(C(=O)O)cn4-c3ccc(F)cc3F)C[C@@H]12` (stereo partly drawn), the Potency was “inactive”. In the case of `CCCCCCCCOc1ccc(C(=O)O)cc1`, the Potency was “inactive”. For `CC1CC(OC(=O)C(O)c2ccccc2)CC(C)(C)N1C` (stereo not drawn), the Potency was “inactive”. With `CC(C)(C)C(=O)C(=O)O` the Potency was “inactive”. With `CCC1(CO)COCOC1` the Potency was “inactive”. For `O=c1cc(-c2ccccc2)oc2cc(O)cc(O)c12`, the Potency was “inactive”. For `CC[C@]1(O)C[C@H]2CN(CCc3c([nH]c4ccccc34)[C@@](C(=O)OC)(c3cc4c(cc3OC)N(C=O)[C@H]3[C@@](O)(C(=O)OC)[C@H](OC(C)=O)[C@]5(CC)C=CCN6CC[C@]43[C@@H]65)C2)C1`, the Potency was “inactive”. With `OC(CCN1CCCC1)(c1ccccc1)C1CCCCC1` (stereo not drawn) the Potency was “inactive”. With `CCOC(=O)c1ccc(C#Cc2ccc3c(c2)C(C)(C)CCS3)nc1` the Potency was “inactive”. With `COC(=O)[C@H]1[C@H]2C[C@@H]3c4[nH]c5cc(OC)ccc5c4CCN3C[C@H]2C[C@@H](OC(=O)/C=C/c2ccc(O)c(OC)c2)[C@@H]1OC` the Potency was 26.8 µM (active). In the case of `O=C1c2ccccc2C(=O)C1(O)O`, the Potency was “inactive”. For `Nc1nnc(-c2ccc([N+](=O)[O-])o2)o1`, the Potency was “inactive”. With `Oc1ccc(Cl)c2cccnc12` the Potency was “inactive”. In the case of `CCCCCCCC/C=C\CCCCCCCCO`, the Potency was “inactive”. In the case of `CC(CC1c2ccccc2CCc2ccccc21)CN(C)C` (stereo not drawn), the Potency was “inactive”. For `C[C@H]1C[C@H](O)c2ccsc2S1(=O)=O`, the Potency was “inactive”.
Potency is the fitted concentration of half-maximal effect.
